Bioassay records from PubChem BioAssay.
This is a sample that favours compounds with a hit; in the whole collection about 19% have one here.
HT1080NT lethal – qHTS for induction of synthetic lethality in tumor cells producing 2HG: qHTS for the HT-1080-NT fibrosarcoma cell line. HT-1080-NT fibrosarcoma viability, CellTiter-Glo ATP luminescence, 48 h. Potency, µM (series often up to 46.1 µM), usual class: cytotoxic. actives 1.6% (n = 360,000). AID 686970, 2013;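 further: NT is the 2HG producing partner of a matched IDH1 knockdown line; nearly all actives have a fitted effect of over 55% in size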
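Viability of the 2HG-overproducing fibrosarcoma line after 48 hours of compound exposure at 37 degrees C was determined by luminescence with CellTiter-Glo, and concentration-effect curves were then fitted and categorized.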
TDP1 cell noCPT – qHTS for Inhibitors of human tyrosyl-DNA phosphodiesterase 1 (TDP1): qHTS in cells in absence of CPT | DT40 Tdp1-/- hTDP1 cells, no CPT, ATP luminescence, 48 h | Potency, µM (titrated, usually from 46.2 µM), actives largely listed as inhibitors | actives 15% (n = 420,000); further: nearly all actives have a fitted effect of over 55% in size
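Luminescent ATP content (CellTiter-Glo) served as the growth readout. Knockout chicken DT40 cells expressing human TDP1 were exposed to compounds without camptothecin for a minimum 48 hr at 37 °C.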
DT40 TDP1 CPT – qHTS for Inhibitors of human tyrosyl-DNA phosphodiesterase 1 (TDP1): qHTS in cells in presence of CPT | chicken DT40 Tdp1-/-;hTDP1 cells + 20 nM CPT, ATP luminescence, 48 h | Potency, µM (titrated, usually from 46.2 µM), actives largely listed as inhibitors | actives 12% (n = 420,000) | AID 686979, 2013; further: nearly all actives have a fitted effect of over 55% in size
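Cell growth measured by CellTiter-Glo luminescence after a minimum 48 h, 37 C compound exposure with 20 nM CPT in Tdp1-knockout DT40 cells stably expressing hTDP1, seeded 400/well; qHTS titration format.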
KB-3-1 cytotox – qHTS assay for MDR1-selective chemotherapeutics: Primary screen using the parental adenocarcinoma cell KB-3-1; KB-3-1 viability, CellTiter-Glo ATP luminescence, 72 h; Potency, µM (doses to about 46.1 µM), most hits filed as cytotoxic; actives 1.4% (n = 400,000); further: nearly all actives have a fitted effect of over 60% in size
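KB-3-1 cells, DMEM (no phenol red) + 10% FBS; compound by pin transfer, 72 h, 37 °C. Readout: CellTiter-Glo luminescence after 10 min. Data normalized, curve-fitted.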
HT1080 IDH1KD tx – qHTS for induction of synthetic lethality in tumor cells producing 2HG: qHTS for the HT-1080-IDH1KD cell line; Potency, µM (top dose mostly 46.1 µM), actives largely listed as cytotoxic; actives 2% (n = 360,000); HT-1080 IDH1 knockdown viability, ATP luminescence, 48 h; AID 686971, 2013
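After a 2 h attachment period, IDH1KD HT-1080 cells took pin-transferred compound for 48 h at 37 °C; ATP-based luminescence after 10 min room-temperature reagent incubation reported viability.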
KB-V1 MDR tox – qHTS assay for MDR1-selective chemotherapeutics: Primary screen using the drug-selected MDR subline cells KB-V1; Potency, µM (series often up to 46.1 µM), hits mostly cytotoxic; KB-V1 MDR cells viability, CellTiter-Glo, 72 h; actives 3.4% (n = 400,000); AID 1347076, 2019; further: nearly all actives have a fitted effect of over 60% in size
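Drug-selected KB-V1 cells, grown in DMEM lacking phenol red with 10% FBS, receive compound titrations; after three days at 37 degrees C, surviving cell ATP is quantified by CellTiter-Glo luminescence and responses normalized and curve-fitted.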
Each line names hits and unclear results; the compound was inactive in the other large screens. The call rests on the fitted dose curve; in most records, active means well fitted curve in the direction sought with a large enough effect; inconclusive means small, poorly fitted or top-dose-only effect, or another doubt; inactive means no such curve, though single readings can be large; an effect the other way counts as inactive or inconclusive.

O=C(NCc1ccco1)C1CC(c2cc(C(F)(F)F)cc(C(F)(F)F)c2)=NO1 (stereo not drawn)	HT1080NT lethal 5.8µM, TDP1 cell noCPT 2.3µM, DT40 TDP1 CPT 2.6µM, KB-3-1 cytotox 4.1µM, HT1080 IDH1KD tx 2.6µM, KB-V1 MDR tox 10µM
NS(=O)(=O)c1cccc(NC(=O)c2ccccc2NS(=O)(=O)c2ccc(F)cc2)c1	none
CC(=O)Nc1ccc(NC(=O)c2ccccc2Nc2ccccc2)cc1	TDP1 cell noCPT inconclusive, DT40 TDP1 CPT inconclusive
O=C(Nn1c(C2CCC2)nc2ccccc2c1=O)C1CCC1	none
CCOC(=O)c1ccccc1NC(=O)Cn1nnc2sc3c(c2c1=O)CCCC3	none (no result: HT1080NT lethal, HT1080 IDH1KD tx)
O=C(N/N=C/c1c[nH]c2ccccc12)C1COc2ccccc2O1 (stereo not drawn)	HT1080NT lethal 3.7µM, TDP1 cell noCPT 13µM, DT40 TDP1 CPT 10µM, KB-3-1 cytotox 5.8µM, HT1080 IDH1KD tx 5.8µM, KB-V1 MDR tox 2.6µM
COc1ccccc1-n1c(SCC(=O)N2CCOCC2)nc(O)c(Cc2ccccc2)c1=O	none
CC1(C)CCc2cc(S(=O)(=O)N3CCN(S(=O)(=O)c4c(F)cccc4F)CC3)ccc2O1	none (no result: HT1080NT lethal, TDP1 cell noCPT, DT40 TDP1 CPT, HT1080 IDH1KD tx)
CN(Cc1c(C(=O)N(C)Cc2ccccc2)nc2ccccn12)CC1Cc2ccccc2O1 (stereo not drawn)	TDP1 cell noCPT 14.6µM, DT40 TDP1 CPT 18.4µM, KB-V1 MDR tox inconclusive
CC1(C)Cc2c(sc(NC(=O)c3ccc(C(=O)c4ccccc4)cc3)c2C(N)=O)C(C)(C)N1	HT1080NT lethal 10µM, TDP1 cell noCPT inconclusive, DT40 TDP1 CPT inconclusive, KB-3-1 cytotox inconclusive, HT1080 IDH1KD tx 9.2µM, KB-V1 MDR tox inconclusive
Cc1ccc(NS(=O)(=O)c2ccc(NC(=O)C3CC3)cc2)cc1C	TDP1 cell noCPT inconclusive, DT40 TDP1 CPT 18.4µM, HT1080 IDH1KD tx inconclusive
Cc1ccc(C)c(N2CCN(C(=O)c3ccc4c(Cl)c5c(nc4c3)CCCC5)CC2)c1	TDP1 cell noCPT inconclusive, DT40 TDP1 CPT 16.4µM (no result: HT1080NT lethal, HT1080 IDH1KD tx)
COc1ccc(-c2ccc3nnc(SCC(N)=O)n3n2)cc1	none
CCOC(=O)c1ccc(N(C(=O)c2ccccc2)c2ccccc2)cc1	TDP1 cell noCPT inconclusive (no result: HT1080NT lethal, HT1080 IDH1KD tx)
CC(C)Oc1ccccc1OCCN(C)C	none
Cc1csc(NC(=O)CSc2ccc(-c3ccccn3)nn2)n1	TDP1 cell noCPT 26µM, DT40 TDP1 CPT inconclusive, HT1080 IDH1KD tx inconclusive, KB-V1 MDR tox inconclusive
CNC(=O)C[C@H]1C(=O)N(c2ccccc2)C[C@@H]1Cc1ccccc1	none
CC(C)(C)OC(=O)N(CCc1ccccc1)Cc1ccccc1OCc1cccc(NC(=O)C2CC2)c1	TDP1 cell noCPT inconclusive, DT40 TDP1 CPT inconclusive
CCCCN(c1ccccc1)S(=O)(=O)c1cccc(C(=O)O)c1	none
N#Cc1ccccc1COC(=O)CCCC1=NS(=O)(=O)c2ccccc2N1	none
COc1cc(C(=O)N2CCN(C(=O)c3ccco3)CC2)c([N+](=O)[O-])cc1OC	none
O=c1c2ccccc2nc(/C=C/c2ccc([N+](=O)[O-])cc2)n1CCCO	TDP1 cell noCPT 20.6µM, DT40 TDP1 CPT inconclusive, KB-3-1 cytotox inconclusive, KB-V1 MDR tox 20.6µM
COc1ccccc1/C=C/C(=O)NCc1cccnc1	none
Cn1cnnc1SCc1ccc(C(=O)N=Nc2c(O)n(C)c3ccccc23)cc1	TDP1 cell noCPT inconclusive, DT40 TDP1 CPT inconclusive
COc1ccc(C(=O)c2ccc(N(C)C)cc2)c(OC)c1	HT1080NT lethal 3.5µM, TDP1 cell noCPT 2.8µM, DT40 TDP1 CPT 3.2µM, KB-3-1 cytotox 5.6µM, HT1080 IDH1KD tx 2.5µM, KB-V1 MDR tox inconclusive
CC1=NN(C(=O)COc2ccc(C)c(C)c2)C(O)(c2ccc(Cl)cc2)C1 (stereo not drawn)	TDP1 cell noCPT 15µM, DT40 TDP1 CPT 13µM
COc1ccc(CCNC(=O)c2cc(-c3ccccc3)nc3ccccc23)cc1OC	KB-V1 MDR tox 23µM (no result: HT1080NT lethal, TDP1 cell noCPT, DT40 TDP1 CPT, HT1080 IDH1KD tx)
O=C(Cn1c(=O)n(-c2ccc(Cl)cc2)c(=O)c2c3c(sc21)CCC3)c1ccccc1	TDP1 cell noCPT inconclusive, DT40 TDP1 CPT inconclusive (no result: HT1080NT lethal, HT1080 IDH1KD tx)
O=C(NCc1ccccc1)C(c1cccc2ccccc12)n1c(=O)c(-c2ccccc2)nc2ccccc21 (stereo not drawn)	TDP1 cell noCPT inconclusive, DT40 TDP1 CPT 13µM
Cc1cc(C)cc(NC(=O)Cn2c(=O)n(Cc3ccco3)c(=O)c3oc4ccccc4c32)c1	DT40 TDP1 CPT inconclusive (no result: HT1080NT lethal, HT1080 IDH1KD tx)
CCOc1cc(CNCc2ccncc2)cc(Br)c1OCc1ccc(F)cc1	HT1080NT lethal inconclusive, TDP1 cell noCPT 11.2µM, DT40 TDP1 CPT 10µM, HT1080 IDH1KD tx 11.2µM, KB-V1 MDR tox inconclusive
Cc1cccc2cc(CN(Cc3ccco3)C(=O)Nc3cccc(C#N)c3)c(Cl)nc12	HT1080NT lethal inconclusive, TDP1 cell noCPT inconclusive, DT40 TDP1 CPT inconclusive, HT1080 IDH1KD tx 11µM, KB-V1 MDR tox 12µM
COCCN1C(=O)CCC1(C)c1nnnn1-c1ccc2ccccc2c1 (stereo not drawn)	none
COc1ccc(CCn2c(=O)[nH]c3cc(C(=O)N4CCN(c5ccccn5)CC4)ccc3c2=O)cc1OC	none
C[C@H](CO)N1C[C@H](C)[C@@H](CN(C)C(=O)Nc2ccccc2F)Oc2cc(Br)ccc2S1(=O)=O	none
C=C1C(=O)C=C2CN(C(=O)c3ccccc3)[C@@](Cc3ccc(F)cc3)(C(=O)OC)[C@@H]12	HT1080NT lethal 12µM, TDP1 cell noCPT 0.052µM, DT40 TDP1 CPT 0.16µM, KB-3-1 cytotox 5.2µM, HT1080 IDH1KD tx 5.8µM, KB-V1 MDR tox 4.6µM
Oc1ccc(C=Nc2ccccc2-c2nc3ccccc3[nH]2)c(O)c1	KB-V1 MDR tox inconclusive
CCOC(=O)c1c(C)c(C(=O)N2CCc3ccccc3C2)c(C)n1CC	HT1080NT lethal inconclusive, TDP1 cell noCPT 26µM, DT40 TDP1 CPT inconclusive, HT1080 IDH1KD tx inconclusive, KB-V1 MDR tox inconclusive
O=C(NCCCn1ccnc1)c1ccc(N2CCCCCC2)c([N+](=O)[O-])c1	HT1080NT lethal 23.1µM, TDP1 cell noCPT inconclusive, DT40 TDP1 CPT 18.4µM, HT1080 IDH1KD tx 5.8µM
CCc1ccc(C(=O)c2c(N)c(-c3nc(-c4ccc5c(c4)OCO5)cs3)c3ccccn23)cc1	none (no result: HT1080NT lethal, KB-3-1 cytotox, HT1080 IDH1KD tx, KB-V1 MDR tox)
O=C(CSc1nc2c([nH]c3ccccc32)c(=O)n1-c1ccc(F)cc1)N1CCCc2ccccc21	DT40 TDP1 CPT inconclusive, KB-V1 MDR tox inconclusive (no result: HT1080NT lethal, HT1080 IDH1KD tx)
Cc1ccc2c(CN3CCOCC3)cc(=O)oc2c1C	none
